BaF3 tox – reduces parental Ba/F3 cell viability, JAK2V617F counter-screen; CellTiter-Glo ATP luminescence; inhibition, % at 5.6 µM; hit rate 1.1% among 220,000;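 active means inhibition above a per-campaign cutoff, the mean inhibition of all tested compounds plus 3 SD, cut at about 27% in these data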
KLF5 inh – kruppel-like factor 5 inhibition; inhibition, % at 5 µM; AID 1700; DLD-1 KLF5 promoter-luciferase reporter, luminescence; hit rate 0.23% among 290,000;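 active means inhibition above a per-plate limit of that plate's mean compound inhibition plus 3 SD, cut at about 60% in these data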;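 further: higher means less KLF5 promoter-driven luciferase light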
IEC-6 tox – IEC-6 cytotoxicity, counter-screen for KLF5 inhibitors | luminescence viability | hit rate 0.78% among 290,000 | AID 1825 | inhibition, % at 5 µM; in the data active means inhibition above about 22%
Ba/F3 V617F tox – reduce viability of Ba/F3 cells dependent on JAK2V617F | Ba/F3 EpoR-JAK2V617F viability, ATP luminescence | inhibition, % at 5.6 µM | hit rate 1.1% among 220,000;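 active means inhibition above the campaign mean plus 3 SD over all tested compounds, cut at about 24% in these data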;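 further: cytokine-independent growth of Ba/F3 cells driven by EpoR plus mutant JAK2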
APP 5UTR inh – APP translation inhibition; inhibition, % at 2 µM; hit rate 0.82% among 190,000; SH-SY5Y APP 5'UTR-luciferase reporter, luminescence;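 active means inhibition above a set limit, derived from the sample mean plus 3 SD, cut at about 45% in these data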
Of the large screens only hits and unclear results are named; the others gave an inactive call. Rows were chosen to be rich in hits. Some 1.8% of all compounds tested hit in one or more screens of this group.

CCCCCCCCCCCCCCCC[n+]1cccc2ccccc21	BaF3 tox 81.9, IEC-6 tox 28.3, Ba/F3 V617F tox 100.8
C=CCOc1ccc(C(=O)c2ccccc2)c(OCC(=O)NC2(C#N)CCCC2)c1	none (no result: BaF3 tox, Ba/F3 V617F tox, APP 5UTR inh)
O=C(N/N=C/c1ccc(OCC(=O)N2CCCCC2)cc1)c1ccccc1O	none
O=C1c2cccc3c([N+](=O)[O-])ccc(c23)C(=O)N1Cc1cccnc1	BaF3 tox 37, Ba/F3 V617F tox 42, APP 5UTR inh 82
Cc1ccc(C(NC(=O)C(C)C)c2cc([N+](=O)[O-])c3cccnc3c2O)cc1 (stereo unspecified)	none
O=C(Nc1ncc(Cl)cc1Cl)c1c(F)cccc1Cl	none
COc1ccc(-c2cc3c(=O)n(CC(=O)Nc4cccc(Cl)c4)ncn3n2)cc1	none (no result: BaF3 tox, Ba/F3 V617F tox, APP 5UTR inh)
Cc1ccccc1CSc1nc2[nH]ncc2c(=O)[nH]1	none
C[C@H](NC(=O)[C@@H]1CSC2c3ccccc3C(=O)N21)C(=O)NCc1c(F)cccc1Cl (stereo partly specified)	none (no result: BaF3 tox, Ba/F3 V617F tox, APP 5UTR inh)
CCOC(=O)Cn1nc(C)c([N+](=O)[O-])c1C	none
O=C(Cn1sc2ccccc2c1=O)N1CCN(C(=O)c2ccco2)CC1	none (no result: BaF3 tox, Ba/F3 V617F tox, APP 5UTR inh)
CCOc1cc(Br)ccc1S(=O)(=O)N1CC(C)OC(C)C1 (stereo unspecified)	BaF3 tox 93
Nc1cc(Cl)ccc1N1CCCC1	BaF3 tox 55, Ba/F3 V617F tox 42
CC1CCCCN1C(=O)c1cccc(NC(=O)c2ccccc2)c1 (stereo unspecified)	none
COc1ccc(NC(=S)NNC(=O)c2nnn(-c3ccccc3)c2C)cc1	none
COc1ccc(C=C2c3ccccc3C(=O)c3ccccc32)c(OC)c1	BaF3 tox 83, IEC-6 tox 87, Ba/F3 V617F tox 84 (no result: APP 5UTR inh)
CCc1ccccc1NC(=S)/N=C(\N)Nc1nc(C)c2cc(C)ccc2n1	BaF3 tox 55.4, Ba/F3 V617F tox 53.7
O=C(O)c1cc2c(N3CCC(Cc4ccccc4)CC3)ncnc2s1	none
C1CCCCCC(NCCN2CCNCC2)CCCCC1	BaF3 tox 42, Ba/F3 V617F tox 80 (no result: APP 5UTR inh)
S=C(NCCSCc1ccc(Cl)cc1Cl)Nc1ccccc1	none
O=C(c1ccccc1)N1N=C(C(F)(F)F)CC1(O)c1ccc(F)cc1 (stereo unspecified)	none (no result: BaF3 tox, Ba/F3 V617F tox, APP 5UTR inh)
O=c1[nH]cnc2c1sc1nc3c(c(-c4ccc(Cl)cc4)c12)CCC3	APP 5UTR inh 51
O=C1CCCN2N=C(SCC(=O)Nc3ccc(F)cc3F)SC2=N1	none (no result: BaF3 tox, Ba/F3 V617F tox, APP 5UTR inh)
O=[N+]([O-])c1ccc(Sc2cccc3cccnc23)c([N+](=O)[O-])c1	APP 5UTR inh 55.2
COc1ccc(-n2c(-c3ccc(Cl)cc3)c[n+]3c2CCCCC3)cc1	BaF3 tox 66, Ba/F3 V617F tox 72 (no result: APP 5UTR inh)
O=C(N/N=C\c1c(O)ccc2ccccc12)c1ccc(S(=O)(=O)N2CCCCC2)cc1	APP 5UTR inh 86
CS(=O)(=O)c1ccc(S(=O)CC(=O)OCc2ccccc2)c([N+](=O)[O-])c1 (stereo unspecified)	Ba/F3 V617F tox 42.8, APP 5UTR inh 48.4
O=C1c2ccccc2CN1C(CO)Cc1ccccc1 (stereo unspecified)	none (no result: BaF3 tox, Ba/F3 V617F tox, APP 5UTR inh)
Cc1ccc(N(C(=O)CS(=O)CC(=O)Nc2ccc(F)cc2)C(C)C(=O)NC(C)(C)C)cc1 (stereo unspecified)	none (no result: BaF3 tox, Ba/F3 V617F tox, APP 5UTR inh)
O=C(Nc1cnn(Cc2c(Cl)cccc2Cl)c1)C(c1ccccc1)c1ccccc1	APP 5UTR inh 78
O=C(O)C1CSC(c2ccccc2)N1C(=O)c1ccco1 (stereo unspecified)	APP 5UTR inh 50
CS(=O)(=O)NCCSc1cc(C(F)(F)F)nc2ccccc12	none (no result: APP 5UTR inh)
O=C(O)C1Cc2ccccc2CN1C(=O)c1ccco1 (stereo unspecified)	none (no result: BaF3 tox, Ba/F3 V617F tox, APP 5UTR inh)
CCOC(=O)c1cnc(-n2nc(C)cc2C)nc1NNc1cc(-c2ccccc2)nc(C)n1	APP 5UTR inh 56.5
CN(C(=O)CSc1cc(C(=O)c2nccn2C)c2ccccc2n1)c1ccccc1	none (no result: APP 5UTR inh)
C=CCN(C(=O)Nc1ccc(Cl)cc1)C1CC(=O)N(c2ccc(OC)cc2)C1=O (stereo unspecified)	APP 5UTR inh 47.4
CCN(CC(=O)Nc1cccc(C(C)=O)c1)S(=O)(=O)c1ccc(C)cc1	none
O=S1(=O)C=C(Sc2nc3ccccc3s2)c2ccccc21	BaF3 tox 104.8, IEC-6 tox 72.5, Ba/F3 V617F tox 101.5, APP 5UTR inh 96.4
CCCc1cc(=O)[nH]c(SCC(=O)c2cc(C)n(CC(F)(F)F)c2C)n1	none
CCC(C)NC(=O)C1CC(=O)N(CCc2ccc(F)cc2)C1 (stereo unspecified)	none (no result: BaF3 tox, Ba/F3 V617F tox, APP 5UTR inh)
c1ccc2c(NCCCN3CCOCC3)c3ccccc3nc2c1	APP 5UTR inh 63
CCc1ccc(CNC(=O)CCC(=O)N2Cc3cccc(OC)c3Oc3ncccc32)cc1	none (no result: BaF3 tox, Ba/F3 V617F tox, APP 5UTR inh)
Cn1c(=O)c2c(=O)cc(NNC(=O)C(C)(C)C)[nH]c2n(C)c1=O	APP 5UTR inh 46
CCc1nnc(N/N=C/c2ccc(N3CCC(C)CC3)c([N+](=O)[O-])c2)n1N	none
CNC(=O)C(Sc1ccccc1)c1ccccc1 (stereo unspecified)	APP 5UTR inh 49
Cc1ccc(-n2c(-c3ccc(Cl)cc3)c[n+]3c2CCC3)cc1	BaF3 tox 65, Ba/F3 V617F tox 69 (no result: APP 5UTR inh)
Nc1ccc(-c2nc3c(Cl)cc(N)cc3[nH]2)cc1	APP 5UTR inh 63
CCCCOc1ccc(C(=O)NNC(=S)NC(=O)CC)cc1	APP 5UTR inh 56.0
COc1cc(/C=C2/NC(=O)N(c3cccc(Cl)c3)C2=O)ccc1O	BaF3 tox 76, Ba/F3 V617F tox 100, APP 5UTR inh 55
Cc1cc(C(=O)CSc2nc3ccccc3c(=O)n2C)c(C)n1CC1CCCO1 (stereo unspecified)	BaF3 tox 69, Ba/F3 V617F tox 59
COc1ccccc1-n1c(-c2ccccc2)c[n+]2c1CCc1ccccc1-2	BaF3 tox 78.9, IEC-6 tox 23.9, Ba/F3 V617F tox 101.3
[2H]c1c([2H])c([2H])c(-c2nc(N3CCCCCC3)sc2C(=O)c2ccccc2)c([2H])c1[2H]	BaF3 tox 95.5
CCN(CC)c1ccc2cc(-c3nc4ccccc4[nH]3)c(=O)oc2c1	none
CC(=O)/C=C1\N(C)c2ccc(C)cc2C1(C)C	BaF3 tox 39, Ba/F3 V617F tox 42
O=S1(=O)N=C(N2CCN(Cc3ccccc3)CC2)c2ccccc21	BaF3 tox 60
Cc1cccc(NC(=S)N(CCN(C)C)Cc2cc3cccc(C)c3[nH]c2=O)c1	none
COc1ccc2ccccc2c1/C=N/Nc1ccc(Cl)c(C(=O)O)c1	none (no result: BaF3 tox, Ba/F3 V617F tox, APP 5UTR inh)
COc1cccc(-c2cc(=O)c3cc(NC(=O)c4ccccc4)ccc3[nH]2)c1	APP 5UTR inh 86.8
CC(C)(C)CN1CCC(Oc2cccc(C(=O)N3CCNC(=O)C3(C)C)c2)CC1	none (no result: BaF3 tox, Ba/F3 V617F tox, APP 5UTR inh)
O=C(Nc1nc(-c2ccccn2)cs1)c1ccc([N+](=O)[O-])o1	BaF3 tox 88.9, Ba/F3 V617F tox 84.3 (no result: APP 5UTR inh)
COc1ccc2c(c1)sc(=N)n2C	BaF3 tox 69, Ba/F3 V617F tox 58
NC(=O)CN1C(=O)C(=O)N(Cc2ccccc2)C1=O	none (no result: BaF3 tox, Ba/F3 V617F tox, APP 5UTR inh)
Cc1ccc(NC(=O)CN2C(=O)N/C(=C\c3cccnc3)C2=O)cc1	APP 5UTR inh 54
Cc1cccc(NC(=O)[C@H](Cc2c[nH]c3ccccc23)NC(=O)[C@@H]2Cc3ccccc3CN2)c1	none (no result: BaF3 tox, Ba/F3 V617F tox, APP 5UTR inh)
Cc1ccc(-c2ccc(/C=C3\SC(N4CCOCC4)=NC3=O)o2)cc1	IEC-6 tox 102
COc1ccccc1-c1c(-c2ccc(O)cc2O)n[nH]c1C(F)(F)F	BaF3 tox 45.1, Ba/F3 V617F tox 47.7 (no result: APP 5UTR inh)

Compound activity as filed in PubChem.
